Among the data in ChEMBL document CHEMBL3988442, “University of Dundee, Small-Polar-MMV Screening Library” (2021) are PXC50 values, retold here.

Structures are written as SMILES.

The target of this test is T1, Methionyl-tRNA synthetase, putative (Leishmania donovani (strain BPK282A1)) (UniProt E9BF75).
T1 sequence (whole entry): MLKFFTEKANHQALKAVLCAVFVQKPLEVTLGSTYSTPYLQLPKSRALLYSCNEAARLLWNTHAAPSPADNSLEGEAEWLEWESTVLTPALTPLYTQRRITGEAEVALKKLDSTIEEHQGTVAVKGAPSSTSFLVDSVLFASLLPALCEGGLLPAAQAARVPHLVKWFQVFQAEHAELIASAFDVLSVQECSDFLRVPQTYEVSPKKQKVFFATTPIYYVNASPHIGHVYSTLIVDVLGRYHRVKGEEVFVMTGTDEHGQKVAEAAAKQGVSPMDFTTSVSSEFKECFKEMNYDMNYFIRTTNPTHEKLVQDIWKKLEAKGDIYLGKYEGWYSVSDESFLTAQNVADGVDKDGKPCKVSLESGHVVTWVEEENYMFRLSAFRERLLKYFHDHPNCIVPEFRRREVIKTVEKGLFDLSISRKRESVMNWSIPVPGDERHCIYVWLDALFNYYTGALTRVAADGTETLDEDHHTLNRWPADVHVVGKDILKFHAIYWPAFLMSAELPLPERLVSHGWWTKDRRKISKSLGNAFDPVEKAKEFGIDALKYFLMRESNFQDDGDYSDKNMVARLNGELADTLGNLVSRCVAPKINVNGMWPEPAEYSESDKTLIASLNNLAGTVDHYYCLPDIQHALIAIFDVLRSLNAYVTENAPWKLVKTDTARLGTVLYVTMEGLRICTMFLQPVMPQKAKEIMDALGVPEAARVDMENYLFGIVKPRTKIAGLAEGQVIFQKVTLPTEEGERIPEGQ
Briefly: Leishmania donovani Methionine tRNA synthetase (LdMetRS):v7. Dose response assay. It counts as functional. Further details: conc 80 nM, time 150 minutes.

As to `CCc1nc(NCCO)c2c3c(sc2n1)CCC3`, the PXC50 was below 4 (MAX_EFFECT 3.274559194) and below 4 (MAX_EFFECT 5.852417303).
Turning to `CCc1cc2c(NCCCN(C)C)nc(C)nc2s1`, the PXC50 is below 4 (MAX_EFFECT 11.55778894) and below 4 (MAX_EFFECT 12.03931204).
On to `CCc1nc(-n2nc(C)cc2N)c2c3c(sc2n1)CCCC3`, for which the PXC50 runs as follows: (MAX_EFFECT 9.836065574) below 4; (MAX_EFFECT 10.69518717) below 4.
`COc1ccc(C(=O)[C@H]2C[C@@H]2CN(Cc2ccccn2)Cc2ccccn2)cc1`: the PXC50 is below 4 (MAX_EFFECT 11.1627907) and below 4 (MAX_EFFECT 16.55011655).
As for `COc1cc(C(=O)NC2CCCC2)cn2c(N3CCN(S(C)(=O)=O)CC3)ccc12`, the PXC50 is, setting by setting: (BOTTOM 3.193013855, HILLSLOPE 0.707285439, MAX_EFFECT 58.33333333, TOP 100.0) 4.17; (BOTTOM -2.394752883, HILLSLOPE 0.813527414, MAX_EFFECT 65.35087719, TOP 100.0) 4.43.
On to `Nc1noc2ccc(-c3cnc4ccc(NCCn5cccn5)nn34)cc12`, for which the PXC50 was below 4 (MAX_EFFECT 13.59649123) and below 4 (MAX_EFFECT 13.74045802).
`NCC1CC1c1ccc(Cl)cc1Cl` (stereo not drawn): the PXC50 was 3.07 (BOTTOM -0.51010351, HILLSLOPE 1.132508714, MAX_EFFECT 55.5075594, TOP 100.0) and below 3 (MAX_EFFECT 48.09885932).
With `Cc1nn(C)cc1-c1cc(C(F)(F)F)nc(NC2CCCCC2)n1`, the PXC50 is, setting by setting: (MAX_EFFECT 7.049608355) below 4; (MAX_EFFECT 12.01044386) below 4.
Consider `Cc1nc(NC2CCCC2)c2c3c(sc2n1)CCCC3`, for which the PXC50 (MAX_EFFECT 28.64583333) is below 4 and the PXC50 (MAX_EFFECT 30.70175439) was below 4.
Turning to `CC(C)C[C@@H](N)COc1cccc(F)c1Oc1cccc(Cl)c1`, the PXC50 by setting is: (BOTTOM 1.372222408, HILLSLOPE 1.087653332, MAX_EFFECT 50.72463768, TOP 100.0) 4.03; (BOTTOM -0.306407193, HILLSLOPE 1.563618531, MAX_EFFECT 56.92963753, TOP 100.0) 4.11.
`Cc1sc2nc(CN3CCOCC3)nc(NC3CC3)c2c1C` showed a PXC50 (MAX_EFFECT 8.673469388) below 4 and a PXC50 (MAX_EFFECT 8.838383838) below 4.
For `O=C(O)C1CCCN1c1nc(-c2ccc(Cl)c(Cl)c2)cc(C(F)(F)F)n1` (stereo not drawn), the PXC50 is below 4 (MAX_EFFECT 9.660574413) and below 4 (MAX_EFFECT 10.44386423).
Take `CS(=O)(=O)N1CCN(c2ccc3ccc(C(=O)NCCO)cn23)CC1`: the PXC50 reads like this: (MAX_EFFECT 34.44976077) below 4; (MAX_EFFECT 46.06946984) below 4.
With `Cc1nn(C)cc1-c1cc(C(F)(F)F)nc(NC2CCN(C)CC2)n1`, the PXC50 by setting is: (MAX_EFFECT 9.138381201) below 4; (MAX_EFFECT 9.921671018) below 4.
`Cc1sc2nc(CCN)nc(N3CCN(S(C)(=O)=O)CC3)c2c1C`: the PXC50 by setting is: (MAX_EFFECT 9.660574413) below 4; (MAX_EFFECT 10.96605744) below 4.
As for `O=C(NCC1(O)CCCCC1)c1cc(=O)c2cc(F)cc(O)c2o1`, the PXC50 is, setting by setting: (MAX_EFFECT 3.03030303) below 4; (MAX_EFFECT 5.182341651) below 4.
With `CCc1ccc(CN(C)Cc2nc(N)c3c(C)c(C)sc3n2)cc1`, the PXC50 is, setting by setting: (MAX_EFFECT 28.57142857) below 4; (MAX_EFFECT 30.4) below 4.
Turning to `Nc1noc2ccc(-c3cnc4ccc(NCCN5CCOCC5)nn34)cc12`, the PXC50 is below 4 (MAX_EFFECT -0.438596491) and below 4 (MAX_EFFECT -1.041666667).
As to `O=C1NCCCC12CCN(c1nc3c(c(C(F)(F)F)n1)CCCC3)C2` (stereo not drawn), the PXC50 runs as follows: (MAX_EFFECT 4.081632653) below 4; (MAX_EFFECT 6.313131313) below 4.
Take `Cc1ccc(-c2ncc(CNc3cnccc3CO)s2)cc1`: the PXC50 is, setting by setting: (MAX_EFFECT 7.042253521) below 4; (MAX_EFFECT 10.18518519) below 4.
On to `CCC(=O)N1CCC(c2ncc3c(n2)CCNC3)CC1`, for which the PXC50 runs as follows: (MAX_EFFECT 1.814058957) below 4; (MAX_EFFECT 14.20560748) below 4.
As for `Cc1nc(N2CC(N3CCCCC3C)C2)c2ccsc2n1` (stereo not drawn), the PXC50 reads like this: (MAX_EFFECT 5.319148936) below 4; (MAX_EFFECT 5.699481865) below 4.
Turning to `Cc1ncc(CNc2cnccc2CO)s1`, the PXC50 is, setting by setting: (MAX_EFFECT 4.225352113) below 4; (MAX_EFFECT 9.814814815) below 4.
With `CC[C@H](C)[C@H](Nc1nc(C)nc2sc3c(c12)CCCC3)C(=O)O`, the PXC50 is, setting by setting: (MAX_EFFECT 21.80851064) below 4; (MAX_EFFECT 23.31606218) below 4.
Take `Cc1cc(C)n(-c2nc(NCC(C)(C)O)c3c4c(sc3n2)CCCC4)n1`: the PXC50 by setting is: (MAX_EFFECT 11.97916667) below 4; (MAX_EFFECT 40.35087719) below 4.
Take `Cc1cc2c(N3CCCCC3)nc(-c3cccnc3)nc2s1`: the PXC50 was below 4 (MAX_EFFECT 30.15075377) and below 4 (MAX_EFFECT 37.1007371).
Turning to `O=C(NCC1(O)CCCCC1)c1cc(=O)c2cc[nH]c(=O)c2o1`, the PXC50 reads like this: (MAX_EFFECT 6.333973129) below 4; (MAX_EFFECT 9.409888357) below 4.
The compound `OCCN1CCC(F)(F)C2(CCN(c3cnccn3)C2)C1` (stereo not drawn) displayed a PXC50 (MAX_EFFECT 3.174603175) below 4 and a PXC50 (MAX_EFFECT 14.57943925) below 4.
As for `Cc1sc2nc(-c3cccnc3)nc(NCCN3CCOCC3)c2c1C`, the PXC50 is below 4 (MAX_EFFECT 3.015075377) and below 4 (MAX_EFFECT 4.668304668).
The compound `CCn1ncc(-c2cc(C(F)(F)F)nc(N3CCC(N)CC3)n2)c1C` registered a PXC50 (MAX_EFFECT 0.522193211) below 4 and a PXC50 (MAX_EFFECT 1.305483029) below 4.
On to `Cc1sc2nc(C(F)(F)F)nc(N3CCCN(C)CC3)c2c1C`, for which the PXC50 runs as follows: (MAX_EFFECT 3.916449086) below 4; (MAX_EFFECT 8.877284595) below 4.
In turn, `O=C(c1cnccn1)N1CCC(F)(F)C2(CCN(c3ccccn3)C2)C1` (stereo not drawn) showed a PXC50 (MAX_EFFECT 7.962962963) below 4 and a PXC50 (MAX_EFFECT 7.981220657) below 4.
`Cc1sc2nc(CCN)nc(N3CCC(N4CCCC4)CC3)c2c1C`: the PXC50 is below 4 (MAX_EFFECT 14.62140992) and below 4 (MAX_EFFECT 16.44908616).
Regarding `O=C(NCC1(O)CCC(F)(F)CC1)c1cc(=O)c2cc(F)cc(O)c2o1`, the PXC50 by setting is: (MAX_EFFECT 4.030710173) below 4; (MAX_EFFECT 10.04784689) below 4.
